Assay outcomes (PubChem BioAssay)
sEH inhibitor: soluble epoxide hydrolase (human) inhibition. AID 707. 91,000 compounds, 0.34% hits. recombinant human sEH enzymatic activity assay. inhibition, % at 2 µM; in the data active = inhibition above about 80%
Target sequence (P34913 whole entry, looked up): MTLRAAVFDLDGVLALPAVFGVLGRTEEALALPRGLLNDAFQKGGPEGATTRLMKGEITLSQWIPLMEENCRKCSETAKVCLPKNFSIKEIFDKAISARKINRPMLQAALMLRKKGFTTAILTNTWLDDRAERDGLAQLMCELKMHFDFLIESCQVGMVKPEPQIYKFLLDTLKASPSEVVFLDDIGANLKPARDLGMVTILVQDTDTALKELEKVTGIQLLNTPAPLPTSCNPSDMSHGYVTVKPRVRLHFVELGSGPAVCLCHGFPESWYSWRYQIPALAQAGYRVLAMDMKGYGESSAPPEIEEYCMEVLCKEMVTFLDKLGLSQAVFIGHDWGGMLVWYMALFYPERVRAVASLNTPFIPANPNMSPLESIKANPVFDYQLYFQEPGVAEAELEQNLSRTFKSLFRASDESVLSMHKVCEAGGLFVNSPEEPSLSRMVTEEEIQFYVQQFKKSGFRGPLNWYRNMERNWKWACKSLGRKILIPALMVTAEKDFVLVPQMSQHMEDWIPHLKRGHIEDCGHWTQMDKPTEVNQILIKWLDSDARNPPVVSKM
CYP2C19 inhib: inhibitors of human CYP2C19. CYP2C19 Supersomes, luciferin-H EGE luminescence, 30 min. 96,000 compounds, 21% hits. P33261. AID 778. inhibition, % at 5 µM;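 active = CYP2C19 inhibition above a set limit at 5 µM in the primary screen, cut at about 50% in these data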;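 note: plate controls were negative control wells for no effect and 2.5 mM tranylcypromine positive control for full effect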
sEH act: increases human soluble epoxide hydrolase activity; activation, % at 2 µM; 91,000 compounds, 0.04% hits; AID 717; purified human sEH enzymatic activity, activator screen; P34913; in the data active = activation above about 37%
CYP2C9 inhib: blocks human cytochrome P450 2C9; inhibition, % at 5 µM; 96,000 compounds, 20% hits; AID 777; CYP2C9 Supersomes, luciferin-H conversion, luminescence; P11712;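 active = blocking of liver enzyme CYP2C9 beyond about 50% at 5 µM, limit read from the data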
CYP2C19 activ: activators of human cytochrome P450 2C19 | recombinant CYP2C19, luciferin-H EGE luminescence; hits give high values; 0 = fully inhibited enzyme, 1 = untreated enzyme | 96,000 tested, under 10 active | P33261 | activation factor at 5 µM;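 active = activation factor of at least 2 at 5 µM in the primary screen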;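 note: 0 = wells with 2.5 mM tranylcypromine and 1 = vehicle-only wells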
CYP2C9 act: CYP2C9 (human) activation | recombinant CYP2C9, luciferin-H conversion, luminescence; hits give high values; factor 1 = untreated enzyme, 0 = blocked | activation factor at 5 µM | 96,000 compounds, 1.4% hits;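 active = activation factor of 2 or more for CYP2C9 at a 5 µM dose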;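 note: 0 = sulfaphenazole-blocked wells and 1 = vehicle-only wells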
Active calls of the source: *; nt = not tested or not shown. A selection: hits, their analogues and other compounds. The true share with any hit is near 27%.

SMILES	sEH inhibitor	CYP2C19 inhib	sEH act	CYP2C9 inhib	CYP2C19 activ	CYP2C9 act
CCOC(=O)c1cnc(-c2ccccc2)nc1Oc1ccccc1	6	1	-6	16	1	0.8
Cc1noc(C)c1C(=O)NCCCc1ccccc1	nt	53*	nt	53*	0.5	0.5
Cc1ccc(-c2nn3c(C)nnc3c3ccccc23)cc1S(=O)(=O)N(C)CCO	-14	3	12	86*	1	0.1
Cc1cc(C)n(C(=O)CNC(=O)CCc2ccccc2)n1	7	9	-7	-87	0.9	1.9
Cn1c2ccccc2c2nn(-c3ccccc3)c(=O)cc21	nt	71*	nt	30	0.3	0.7
N#CCc1c(C#N)c(N)nc(N2CCN(Cc3ccc4c(c3)OCO4)CC2)c1C#N	3	0	0	54*	1	0.5
O=C1Nc2cc(Cl)c(Cl)cc2N(O)N1c1cccc(Cl)c1	-17	-10	17	52*	1.1	0.5
COc1cccc(NC(=O)Cn2c(=O)oc3ccccc32)c1	5	68*	-5	38	0.3	0.6
CCOC(=O)c1sc2nc(N3CCOCC3)c3c(c2c1N)CCCC3	-5	2	8	9	1	0.9
Nc1nnc(SCc2ccccc2F)n1-c1ccccc1	3	75*	-5	-7	0.2	1.1
CCOCCCNCC(=O)N1CCN(S(=O)(=O)c2ccc(C)cc2)CC1	1	0	2	-2	1	1
O=C(Cn1nnc(-c2cccc(C(F)(F)F)c2)n1)NC1CCCC1	nt	2	nt	-149	1	2.5*
COc1ccccc1NC(=O)c1ccccc1-c1nc(-c2ccccc2OC)no1	5	64*	0	78*	0.4	0.2
CCCCC(C(=O)NCCC(C)C)N(CCCN1CCOCC1)C(=O)c1snc(C(N)=O)c1N (stereo unspecified)	-7	2	6	-2	1	1
CCCOc1ccc(OCCOCCN2CCc3ccccc3C2)cc1	-6	52*	7	25	0.5	0.8
Cc1ccc(NCc2cccnc2)cc1	-13	54*	7	38	0.5	0.6
Cn1c(=O)[nH]c(=O)c2c1nc(N1CCCC1)n2CC(O)COc1ccccc1 (stereo unspecified)	-19	-17	18	-14	1.2	1.1
CC(C(=O)NC(=O)NC1CCCCC1)N1CCN(c2ccccn2)CC1 (stereo unspecified)	-9	25	11	57*	0.7	0.4
CCCn1c(N)nc2ccccc21	-3	3	5	0	1	1
Cc1ccc2c(c1)C(C)CC(C)(C)N2C(=O)NC1CCCCC1 (stereo unspecified)	56	12	-57	-38	0.9	1.4
CN(C)c1cccc2c(S(=O)(=O)Nc3ccccn3)cccc12	-3	92*	1	-13	0.1	1.1
CCOC(=O)c1cnc2ccc(OC)cc2c1Nc1ccc2c(c1)OCCO2	-8	46	9	96*	0.5	0
Cc1[nH]nc(N=CC2=C(O)CC(c3ccco3)CC2=O)c1-c1ccccc1 (stereo unspecified)	-3	28	3	61*	0.7	0.4
Cc1c(C(=O)NCc2ccccn2)sc2nc(-c3ccc(F)cc3)cn12	-1	-2	5	63*	1	0.4
O=C(N/N=C/c1ccco1)/C(=C/c1cccc([N+](=O)[O-])c1)NC(=O)c1ccccc1	-1	69*	4	11	0.3	0.9
SMILES	sEH inhibitor	CYP2C19 inhib	sEH act	CYP2C9 inhib	CYP2C19 activ	CYP2C9 act
Cc1nc2ccc(NC(=S)NC(C)C)cc2nc1C	-4	-8	4	-3	1.1	1
O=C(CSc1nc(Cc2ccccc2)nc2ccccc12)Nc1ccc2c(c1)OCCO2	18	5	-18	24	1	0.8
Cc1c(O)c(CN2CCCCC2)cc2c3c(c(=O)oc12)CCC3	-7	42	10	70*	0.6	0.3
COC(=O)C(C(=O)OC)C(C[N+](=O)[O-])c1ccc(OC)cc1 (stereo unspecified)	-9	45	14	-6	0.5	1.1
CCOC(=O)CNC(=O)CSc1nnc(-c2ccco2)n1N	9	-13	-8	-14	1.1	1.1
CCOC(=O)c1sc2nccc(N(C)C)c2c1N=CN(C)C	nt	0	nt	11	1	0.9
O=C(CSc1nnc(Cn2c(=O)sc3ccccc32)n1-c1ccccc1)Nc1nccs1	nt	11	nt	68*	0.9	0.3
CCCCOCP(=O)(CC)COCCCC	-8	32	8	3	0.7	1
CCOC(=O)COn1c(=O)c(=O)n(O)c2ccccc21	nt	99*	nt	90*	0	0.1
